Assay results: PubChem BioAssay AID1069 (NMMLSC, 2008)
The source made the active and inactive calls.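 How the source made its calls: active means high combined rank on largest and smallest cell-count-weighted shift across three tests, rank score above 45, floors 50 and 25 (some results past the limit were not filed as active); inactive means the rest.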

Test: LNCaP granularity increase inducers, single-point recheck – cell-based, side scatter shift, flow cytometry, confirmation (AID 1069);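 further: LNCaP human prostate cancer cells in low-serum medium with charcoal-stripped FBS; percent of cells with raised granularity gated so DMSO controls show 10%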
Settings: LNCaP differentiation, 4 d, at 100 µM, stronger effect = higher value

Structure (SMILES) | side scatter shift
CCN(CC)CCCNC(=O)c1cc2c(-c3ccc(Cl)cc3)nn(C)c2s1 | 61.5% (active)
CCOc1ccc(-c2cc(C(=O)NCCCN3CCN(CC)CC3)c3ccccc3n2)cc1 | 28.2% (active)
O=C(NCCCN1CCN(c2ccccc2F)CC1)C1CCN(S(=O)(=O)N2CCOCC2)CC1 | 19.9% (inactive)
CC(=O)Nc1cc(C(=O)N2CCOCC2)ccc1S(=O)(=O)c1ccc(C)cc1 | 11.4% (inactive)
CCc1nnc(NC(=O)CSc2nc3ccccc3s2)s1 | 5.7% (inactive)
Cc1ccc(-c2noc(CCC(=O)NC3CCN(Cc4ccccc4)CC3)n2)cc1 | 33.3% (inactive)
CCC(C(=O)Nc1ccccc1OC)n1c(C(=O)OC)cc2ccsc21 (stereo unspecified) | 12.2% (inactive)
COc1ccccc1N1CCN(C(=O)CCn2c(=O)[nH]c3ccsc3c2=O)CC1 | 19.4% (inactive)
CCOC(=O)N1CCC(NC(=O)c2cc3c(-c4cccc(OC)c4)nn(C)c3s2)CC1 | 7.7% (inactive)
Cc1nc2c3cnn(-c4ccccc4)c3ncn2n1 | 5% (inactive)
O=c1c2ccccc2nnn1CSc1nnc2sc3ccccc3n12 | 15.6% (inactive)
CCN(CCCNS(=O)(=O)c1ccc2c(c1)oc(=O)n2C)c1cccc(C)c1 | 22.2% (inactive)
Cc1nnc(NCc2n[nH]c(=O)c3ccccc23)c2ccccc12 | 46.8% (inactive)
Nc1ccc(-n2ccnc2)cc1 | 37.6% (inactive)
CC1CCCCN1CCNC(=O)c1cc2c(-c3ccccc3F)nn(C)c2s1 (stereo unspecified) | 42.4% (inactive)
O=C(CCNC(=O)Cn1ccc2ccccc2c1=O)NCCCN1CCN(c2ccc(F)cc2)CC1 | 21.8% (inactive)
Cc1oc(-c2ccc(Cl)cc2)nc1CN1CCCC(C(=O)NCc2ccco2)C1 (stereo unspecified) | 22.2% (inactive)
Cc1oc(-c2ccccc2F)nc1CN1CCC(C(=O)NCCC2=CCCCC2)CC1 | 29.4% (inactive)
Cc1oc(-c2ccc(Cl)cc2)nc1CN1CCC(C(=O)NCc2cccnc2)CC1 | 30% (inactive)

Structure (SMILES) | side scatter shift
Cc1cc(C)n2nc(SCC(=O)Nc3ccc(F)cc3)nc2n1 | 4% (inactive)
CC(C)n1c(=S)[nH]c2c1c(=O)[nH]c(=O)n2C | 8.1% (inactive)
O=C(COc1ccc(S(=O)(=O)N2CCCC2)cc1Cl)NC1CC1 | 3.1% (inactive)
O=C(NCCCN1CCN(c2ccccc2F)CC1)C1CCC(=O)N1C1CCCCC1 (stereo unspecified) | 8% (inactive)
CCCc1cc(-c2n[nH]c(C)c2-c2ccc(C(=O)OCC)o2)c(O)cc1O | 42.9% (inactive)
COC(=O)CN1CCN(C(=O)c2ccc(F)cc2)c2ccccc2C1 | 12.5% (inactive)
CCOC(=O)N1CCN(C(=O)CCc2c(C)nc3c(c(C)nn3-c3ccc(C)c(C)c3)c2C)CC1 | 0% (inactive)
Cc1ccc(Cn2ccc(NC(=O)c3cc(-c4ccc(Br)cc4)on3)n2)cc1 | 23% (inactive)
Cc1ccccc1-c1nc(CN2CCC(C(=O)N3CCC(C(N)=O)CC3)CC2)c(C)o1 | 12% (inactive)
Cc1cccc(N2CCN(C(=O)CCNC(=O)Cn3ccc4ccccc4c3=O)CC2)c1C | 0% (inactive)
N=c1n(CCO)c2ccccc2n1CCOc1ccc(Cl)cc1Cl | 22.2% (inactive)
COc1ccc(Cl)c(N2CCN(CCCNC(=O)Nc3ccc(C)cc3)CC2)c1 | 26.3% (inactive)
CCOC(=O)C1=C(C)N=c2s/c(=C\c3ccncc3)c(=O)n2C1c1ccc2c(c1)OCO2 (stereo unspecified) | 47.1% (inactive)
N=c1n(CCN2CCCCC2)c2ccccc2n1CC(O)COc1ccccc1 (stereo unspecified) | 20% (active)
Cc1ccc(C)c(N2CCN(CCCNC(=O)Cn3cc4c(n3)CCCCC4)CC2)c1 | 0% (inactive)
COC(=O)Nc1sc2c(c1C(N)=O)CCCCCC2 | 10% (inactive)
COc1ccc(S(=O)(=O)Nc2ccc(F)c(Cl)c2)cc1OC | 44.4% (inactive)
CCOc1ccc(NC(=O)COc2nsnc2N2CCCCC2)cc1 | 8.7% (inactive)
COc1ccc(CN2C(=O)C(O)(CC(=O)c3c(C)n[nH]c3C)c3ccccc32)cc1OC (stereo unspecified) | 9.9% (inactive)

Same assay, conditions: LNCaP differentiation, 4 d, side scatter shift, at 10 µM, stronger effect = higher value

Structure (SMILES) | side scatter shift [%]
CCN(CC)CCCNC(=O)c1cc2c(-c3ccc(Cl)cc3)nn(C)c2s1 | 81.5
CCOc1ccc(-c2cc(C(=O)NCCCN3CCN(CC)CC3)c3ccccc3n2)cc1 | 73
O=C(NCCCN1CCN(c2ccccc2F)CC1)C1CCN(S(=O)(=O)N2CCOCC2)CC1 | 7.2
CC(=O)Nc1cc(C(=O)N2CCOCC2)ccc1S(=O)(=O)c1ccc(C)cc1 | 2.95
CCc1nnc(NC(=O)CSc2nc3ccccc3s2)s1 | 5
Cc1ccc(-c2noc(CCC(=O)NC3CCN(Cc4ccccc4)CC3)n2)cc1 | 4.5
CCC(C(=O)Nc1ccccc1OC)n1c(C(=O)OC)cc2ccsc21 (stereo unspecified) | 2.5
COc1ccccc1N1CCN(C(=O)CCn2c(=O)[nH]c3ccsc3c2=O)CC1 | 1.7
CCOC(=O)N1CCC(NC(=O)c2cc3c(-c4cccc(OC)c4)nn(C)c3s2)CC1 | 2.35
Cc1nc2c3cnn(-c4ccccc4)c3ncn2n1 | 1.75
O=c1c2ccccc2nnn1CSc1nnc2sc3ccccc3n12 | 4.8
CCN(CCCNS(=O)(=O)c1ccc2c(c1)oc(=O)n2C)c1cccc(C)c1 | 4.85
Cc1nnc(NCc2n[nH]c(=O)c3ccccc23)c2ccccc12 | 6.5
Nc1ccc(-n2ccnc2)cc1 | 7.5
CC1CCCCN1CCNC(=O)c1cc2c(-c3ccccc3F)nn(C)c2s1 (stereo unspecified) | 19.9
O=C(CCNC(=O)Cn1ccc2ccccc2c1=O)NCCCN1CCN(c2ccc(F)cc2)CC1 | 7.25
Cc1oc(-c2ccc(Cl)cc2)nc1CN1CCCC(C(=O)NCc2ccco2)C1 (stereo unspecified) | 12.7
Cc1oc(-c2ccccc2F)nc1CN1CCC(C(=O)NCCC2=CCCCC2)CC1 | 17.8
Cc1oc(-c2ccc(Cl)cc2)nc1CN1CCC(C(=O)NCc2cccnc2)CC1 | 5.8

Structure (SMILES) | side scatter shift [%]
Cc1cc(C)n2nc(SCC(=O)Nc3ccc(F)cc3)nc2n1 | 2.8
CC(C)n1c(=S)[nH]c2c1c(=O)[nH]c(=O)n2C | 2.4
O=C(COc1ccc(S(=O)(=O)N2CCCC2)cc1Cl)NC1CC1 | 1.25
O=C(NCCCN1CCN(c2ccccc2F)CC1)C1CCC(=O)N1C1CCCCC1 (stereo unspecified) | 4.05
CCCc1cc(-c2n[nH]c(C)c2-c2ccc(C(=O)OCC)o2)c(O)cc1O | 5.15
COC(=O)CN1CCN(C(=O)c2ccc(F)cc2)c2ccccc2C1 | 3.1
CCOC(=O)N1CCN(C(=O)CCc2c(C)nc3c(c(C)nn3-c3ccc(C)c(C)c3)c2C)CC1 | 6.6
Cc1ccc(Cn2ccc(NC(=O)c3cc(-c4ccc(Br)cc4)on3)n2)cc1 | 10.6
Cc1ccccc1-c1nc(CN2CCC(C(=O)N3CCC(C(N)=O)CC3)CC2)c(C)o1 | 10.9
Cc1cccc(N2CCN(C(=O)CCNC(=O)Cn3ccc4ccccc4c3=O)CC2)c1C | 2
N=c1n(CCO)c2ccccc2n1CCOc1ccc(Cl)cc1Cl | 8.75
COc1ccc(Cl)c(N2CCN(CCCNC(=O)Nc3ccc(C)cc3)CC2)c1 | 12
CCOC(=O)C1=C(C)N=c2s/c(=C\c3ccncc3)c(=O)n2C1c1ccc2c(c1)OCO2 (stereo unspecified) | 6.4
N=c1n(CCN2CCCCC2)c2ccccc2n1CC(O)COc1ccccc1 (stereo unspecified) | 50.2
Cc1ccc(C)c(N2CCN(CCCNC(=O)Cn3cc4c(n3)CCCCC4)CC2)c1 | 7.55
COC(=O)Nc1sc2c(c1C(N)=O)CCCCCC2 | 5.65
COc1ccc(S(=O)(=O)Nc2ccc(F)c(Cl)c2)cc1OC | 6.75
CCOc1ccc(NC(=O)COc2nsnc2N2CCCCC2)cc1 | 6.35
COc1ccc(CN2C(=O)C(O)(CC(=O)c3c(C)n[nH]c3C)c3ccccc32)cc1OC (stereo unspecified) | 6.45
